# Measurements: PubChem BioAssay AID651871 (Sanford-Burnham Center for Chemical Genomics, 2012)
# Several values for one entry are separate records, joined by “and”; a condition that tells them apart may be missing. Equal values may be shown once.
# Test system: HL-1
# Experiment: cardiomyocyte survival under oxidative or metabolic stress – cell-based, panel, H9c2 and HL-1, ATP luminescence, set 2, SAR follow-up (AID 651871);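 also: cells exposed to stressor for 2 h before ATP readout; reference of the scale not given here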
# Details: H9c2/HL-1 cardiomyocytes, H2O2 oxidative stress; with H2O2, run 2, at 79 µM (top of the series)
row,SMILES,activity (protection/inhibition)
1,COc1cc(-c2cc(C(=O)Nc3cccc(C(=O)NCc4ccccc4)c3)c3ccccc3n2)cc(OC)c1OC,25%
2,CCOC(=O)c1cccc(NC(=O)CNC(=O)c2cc(-c3cc(OC)c(OC)c(OC)c3)nc3ccccc23)c1,44%
3,COc1ccc2c(c1OC)C(=O)N1c3ccccc3C(=O)N(Cc3cccc(Cl)c3Cl)C21 (centres undefined),-0.168% and -1.52% and -3.02%
4,COc1ccc2nc(-c3cc(OC)c(OC)c(OC)c3)cc(C(=O)NCC(=O)Nc3ccc(C(C)=O)cc3)c2c1,27.5% and 38.9%
